# High-throughput results (PubChem)
# Compounds with a hit are over-represented: about 19% of the library has one in this group of screens.
# TDP1 cell CPT: qHTS for Inhibitors of human tyrosyl-DNA phosphodiesterase 1 (TDP1): qHTS in cells in presence of CPT. chicken DT40 Tdp1-/-;hTDP1 cells + 20 nM CPT, ATP luminescence, 48 h. Potency, µM (doses to about 46.2 µM), for inactives: at the top dose activity change, negative = growth inhibition, actives largely listed as inhibitors. 420,000 tested, 12% active; also: potency is read from the fitted curve at half-maximal effect; nearly all actives have a fitted effect of over 55% in size
#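 Chicken DT40 Tdp1-/- cells stably complemented with human TDP1 were seeded at 400 cells/well in medium containing 20 nM camptothecin, exposed to pin-transferred compounds, and grown at 37 °C for at least 48 hr. Viability was read as ATP luminescence.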
# IL1B secr inh: qHTS for Inhibitors of Inflammasome Signaling: IL-1-beta AlphaLISA Primary Screen. THP-1 LPS/ATP IL-1B secretion, AlphaLISA, 16 h; active compounds read low. activity change, % at 57.5 µM. 360,000 tested, 4.7% active. AID 743279, 2014; in the data active = activity change below about -50%; inconclusive = mostly about -30% to -49%
#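 THP-1 cells pretreated 1 hr with compounds (up to 57.5 uM final), then stimulated with LPS (250 ng/mL final) plus ATP (1.25 mM final); secreted IL-1B measured by AlphaLISA after 16 hr, decreased signal indicating inhibition.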
# ELG1 DNA repair: qHTS screen for small molecules that inhibit ELG1-dependent DNA repair in human embryonic kidney (HEK293T) cells expressing luciferase-tagged ELG1; Potency, µM (top dose mostly 46.1 µM), for inactives: top-dose activity change, negative = inhibition, most hits filed as inhibitors; HEK293T ELG1-luciferase reporter, luminescence, 16 h; DNA damage induced by 5-fluorouridine; 330,000 tested, 2.3% active; AID 504467, 2011; also: potency is read from the fitted curve at half-maximal effect; nearly all actives have a fitted effect of over 55% in size
#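 Step one: seed 2,000 cells per well. Step two: pin-transfer compound or DMSO alongside 5-fluorouridine. Step three: incubate 16 hr, 37 °C, 5% CO2. Step four: add ONE-Glo, wait 30 min, read luminescence.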
# HT1080NT lethal: qHTS for induction of synthetic lethality in tumor cells producing 2HG: qHTS for the HT-1080-NT fibrosarcoma cell line; 360,000 tested, 1.6% active; HT-1080-NT fibrosarcoma viability, CellTiter-Glo ATP luminescence, 48 h; Potency, µM (highest dose often 46.1 µM), without a hit: top-dose activity, negative = less viability, hits mostly cytotoxic;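 also: NT is the 2HG producing partner of a matched IDH1 knockdown line; potency is read from the fitted curve at half-maximal effect; 0% = DMSO-treated cells and -100% = media-only wells without cells; nearly all actives have a fitted effect of over 55% in size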
#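 Compounds were tested in concentration-response format on HT-1080-NT cells for 48 hours at 37 degrees C. Cell viability came from CellTiter-Glo luminescence; curves were classified by r2, response magnitude and activity.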
# HT1080 IDH1KD tx: qHTS for induction of synthetic lethality in tumor cells producing 2HG: qHTS for the HT-1080-IDH1KD cell line. 360,000 tested, 2% active. HT-1080 IDH1 knockdown viability, ATP luminescence, 48 h. Potency, µM (titrated, usually from 46.1 µM), inactives show at the top dose activity, negative = toxicity, hits mostly cytotoxic;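 also: potency is read from the fitted curve at half-maximal effect; 0% = DMSO wells and -100% = cell-free medium wells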
#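 Knockdown cells (IDH1KD HT-1080) received compounds 2 h after plating at 750 cells/well and were kept 48 h at 37 °C in 5% FBS RPMI. A CellTiter-Glo luminescence read gave % activity for curve fitting.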
# TDP1 cell noCPT: qHTS for Inhibitors of human tyrosyl-DNA phosphodiesterase 1 (TDP1): qHTS in cells in absence of CPT; 420,000 tested, 15% active; DT40 Tdp1-/- hTDP1 cells, no CPT, ATP luminescence, 48 h; Potency, µM (titrated, usually from 46.2 µM), without a hit: top-dose activity change, negative = growth inhibition, actives largely listed as inhibitors; also: potency is read from the fitted curve at half-maximal effect; nearly all actives have a fitted effect of over 55% in size
#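 Luminescent ATP content (CellTiter-Glo) served as the growth readout. Knockout chicken DT40 cells expressing human TDP1 were exposed to compounds without camptothecin for a minimum 48 hr at 37 °C.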
# An asterisk follows results filed as active; ? = inconclusive; / = no result shown; [ ] = another dose, or the depositor's remark. Unless noted, calls follow the shape of the dose curve; as a rule, active = well fitted curve in the direction sought with a large enough effect; inconclusive = small, poorly fitted or top-dose-only effect, or another doubt; inactive = no such curve, though single readings can be large; an effect the other way counts as inactive or inconclusive. Unless noted, % is scaled to controls: 0 for no effect and ±100 for the full control effect.
SMILES,TDP1 cell CPT,IL1B secr inh,ELG1 DNA repair,HT1080NT lethal,HT1080 IDH1KD tx,TDP1 cell noCPT
O=C(N/N=C/c1c(O)n(C2CCCCC2)c(=S)[nH]c1=O)c1ccccc1,?,22,?,?,-28%,?
COc1ccc(C(CNC(=O)c2ccc3c(c2)CCC3)N(C)C)cc1 (centres undefined),?,-10,13%,-28%,-14%,?
COc1cc2[nH]c(=O)n(CCCCCC(=O)N3CCN(c4cccc(C(F)(F)F)c4)CC3)c(=O)c2cc1OC,?,/,/,/,/,6.5µM*
O=c1[nH]c2ccccc2n1C1CCN(C(c2cccs2)c2nnnn2-c2ccc3c(c2)OCCO3)CC1 (centres undefined),2.9µM*,18,/,?,3.3µM*,2.3µM*
COC(=O)C1=C(c2ccc(F)cc2OCc2ccccc2)C[C@@H]2CC[C@H]1N2C(=O)NCC1CC1,7.3µM*,-19,-17%,0%,-1%,8.2µM*
COc1ccc(C(=O)c2c(C)n(CCN3CCOCC3)c3ccccc23)cc1,?,/,/,/,/,24µM*
CC(C)[C@H](CO)Nc1nc(Nc2cccc(Cl)c2)c2ncn(C(C)C)c2n1,9.4µM*,/,/,/,/,9.4µM*
CSC1=NP(=S)(SC)N2CCCC2=C1C#N (centres undefined),-22%,8,-5%,1%,3%,-11%
CC(C)C[C@H](NC(=O)[C@H](Cc1ccccc1)NC(=O)CNC(=O)[C@@H](NC(=O)[C@@H](N)Cc1ccc(O)cc1)[C@H](C)O)C(=O)N[C@H](C(=O)O)[C@H](C)O,-25%[4.12 µM],/,/,/,/,-6%[4.12 µM]
CCOc1cc2[nH]c(=O)n(CCCCC(=O)N3CCN(c4cccc(Cl)c4)CC3)c(=O)c2cc1OCC,2.3µM*,/,/,/,/,5.2µM*
Cc1ccc(-n2c(O)c(C=NCc3ccco3)c(=O)[nH]c2=S)cc1C,-4%,/,-3%,-5%,-7%,-6%
CCCC1=Nc2cc(C(=O)NC3CCC(C)CC3)ccc2Sc2ccccc21 (centres undefined),6.5µM*,/,/,/,/,4.1µM*
COc1cc(C=C2C(=O)NC(=O)NC2=O)ccc1O,-1%,3,6%,8%,10%,4%
COc1ccc(C2=CCC3CCCCN3C2)cc1OC (centres undefined),-23%,-16,?,10%,8%,-22%
NNC(=O)CN1C(=O)CN=C(c2ccccc2)c2cc(Br)ccc21,2%,/,0%,9%,11%,-9%
COc1ccccc1CN1CCN(Cc2ccc(Cl)cc2)CC1,-20%,-3,-22%,-3%,2%,21µM*
CCN(CC)C(=O)COc1cc(C)cc2oc(=O)c3c(c12)CCCC3,?,-50*,?,-4%,-4%,?
COc1ccc(CN2CCN(Cc3ccccc3OC)CC2)cc1,-19%,6,-2%,0%,-8%,?
COc1ccc(Nc2cc(C)c3cc(NC(=O)c4ccccc4Cl)ccc3n2)cc1,21µM*,/,/,/,/,9.2µM*
CCC1C2Cc3ccc(O)cc3C1(CC)CCN2C (centres undefined),-15%,-6,/,2%,6%,-19%
c1ccc(CCCN2CCN(CCOC(c3ccccc3)c3ccccc3)CC2)cc1,9.2µM*,-16,/,23µM*,23µM*,13µM*
Cc1ccc(-c2nc3ccccc3c(=O)n2-c2ccc(O)cc2)cc1,2.6µM*,48,-12%,0%,2%,4.1µM*
CC(C)C[C@@H]1COc2cccc(N3CCN(C)CC3)c2S(=O)(=O)N1,-3%,11,/,3%,-1%,-12%
O=C1NCN(c2ccccc2)C12CCN(C(c1ccccc1OC(F)(F)F)c1nnnn1Cc1ccccc1)CC2 (centres undefined),?,0,/,9%,2%,-86%
CCn1c(O)c(/C=N/NC(=O)c2ccccc2)c(=O)n(CC)c1=S,?,138,?,0%,-8%,29µM*
SMILES,TDP1 cell CPT,IL1B secr inh,ELG1 DNA repair,HT1080NT lethal,HT1080 IDH1KD tx,TDP1 cell noCPT
COc1cc(C2SCC(=O)Nc3c2c(C)nn3-c2ccccc2)cc(OC)c1OC (centres undefined),-20%,14,4%,-4%,1%,-9%
Cc1n[nH]c(C)c1CCCCOc1ccc([N+](=O)[O-])cc1,15µM*,12,9%,8%,-2%,?
CCC(c1nnnn1C1CCCC1)N1CCC2(CC1)C(=O)NCN2c1ccccc1 (centres undefined),?,-15,/,16%,4%,-24%
Cc1cccc(CN2CCN(Cc3ccc(Cl)cc3)CC2)c1,?,?,?,-15%,-28%,21µM*
CC(C)c1c(C(=O)NC(c2cccnc2)C(F)(F)F)cnn1-c1nccc(-c2cccs2)n1 (centres undefined),?,/,/,/,/,13µM*
C=C1[C@H]2CC[C@H]3[C@]4(C)C[C@H](O[C@@H]5OC(CO)[C@@H](OSOOO)[C@H](OS(=O)(=O)O)[C@H]5OC(=O)CC(C)C)C[C@@H](C(=O)O)[C@H]4CC[C@]3(C2)[C@H]1O (some centres undefined),-5%,20,0%,7%,12%,6%
O=C1CC23c4ccccc4N4C(=O)CC5OCC=C6CN1C2CC6C5C43 (centres undefined),-14%,1,/,11%,11%,?
CCOC(=O)[C@]12Cc3cc(OC)ccc3[C@H]1N(Cc1ccccc1)C(=O)c1cc(OC)ccc12,?,9,/,-20%,-26%,16µM*
Cc1ccc(C(C)C)c(OCC(=O)N2CCN(Cc3nc4cc([N+](=O)[O-])ccc4n3C)CC2)c1,1%,3,21µM*,4%,1%,-3%
CCN1C(=O)CC(=O)N(CC)C1=S,-4%,-11,/,20%,13%,0%
CCCCn1c(=O)c(C(=O)Nc2ccccc2N)c(O)c2ccccc21,?,28,-15%,-1%,6%,23µM*
